Compounds with a hit are over-represented: about 15% of the library has one in this group of screens.
HCV inhibitor – blocks hepatitis C virus; Huh7.5.1 HCVcc-Cre infection, luciferase reporter, 44 h; 340,000 tested, 3.4% active; Potency, µM (titrated, usually from 41.8 µM), for inactives: at the top dose activity change, negative = inhibition, actives largely listed as inhibitors; also: potency is read from the fitted curve at half-maximal effect; % is scaled to controls: 0 for no effect and ±100 for the full control effect
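Whole-lifecycle infectious HCVcc-Cre system; cells 1,000/well, compound then virus (~0.5 moi) added 4 h after plating, 44 h culture. Luciferase read 15 sec following 15 min substrate incubation, room temp.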
Pf growth 48h – P. falciparum growth inhibition at 48 hours (one generation); Potency, µM (series often up to 28.7 µM), for the others: at the top dose activity change, negative = inhibition, most hits filed as inhibitors; 310,000 tested, 5.9% active; P. falciparum luciferase growth in erythrocytes, 48 h; AID 504832; also: potency is read from the fitted curve at half-maximal effect; % is scaled to controls: 0 for no effect and ±100 for the full control effect
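Erythrocytes infected with P. falciparum carrying an integrated firefly luciferase reporter (2% hematocrit, 0.1% parasitemia final) were exposed to compounds in RPMI 1640 with 0.5% Albumax at 37 C, 5% CO2. Growth inhibition was scored as reduced luminescence.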
SARS PLP yeast – blocks SARS-CoV papain-like protease in a yeast assay | 330,000 tested, 0.19% active | Potency, µM (doses to about 32.9 µM), inactives show at the top dose activity, positive = growth rescue, usual class: activators | S. cerevisiae expressing SARS-CoV PLpro, growth rescue; calls by dose curve; also: potency is read from the fitted curve at half-maximal effect; 0% is about no effect; nearly all actives have a fitted effect of over 55% in size
Pf growth 96h – inhibits malaria parasite growth, 96 h | P. falciparum luciferase reporter growth, 96 h | 320,000 tested, 6.9% active | AID 504834 | Potency, µM (highest dose often 28.7 µM), without a hit: top-dose activity change, negative = inhibition, hits mostly inhibitors; also: potency is read from the fitted curve at half-maximal effect; % is scaled to controls: 0 for no effect and ±100 for the full control effect
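Infected RBCs, 2% Hct / 0.05% parasitemia final; luciferase-reporter P. falciparum; cpd 96 h, 37 C, 5% CO2; luciferase detection reagent; luminescence.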
HCMV antiviral – blocks human cytomegalovirus replication; AID 1259415; HFF cells, HCMV-luciferase reporter, 72 h; stronger effect = lower value; activity change, negative = inhibition, % at 57.5 µM; 410,000 tested, 4.5% active; in the data active = activity change below about -60%; inconclusive = no clear call, values can overlap the other calls; inactive = above about -39%; also: % is scaled to controls: 0 for no effect and ±100 for the full control effect
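Compounds were evaluated in HFFs infected with an HCMV luciferase reporter virus (MOI 1 PFU/cell). Luciferase in lysates collected 72 h post infection served as the replication measure.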
Sm TGR inh – S. mansoni TGR enzyme inhibition; 360,000 tested, 3% active; Q962Y6; purified TGR, DTNB reduction, TNB absorbance 405 nm; Potency, µM (highest dose often 114 µM), inactives show at the highest dose activity change, negative = inhibition, actives largely listed as inhibitors; also: potency is read from the fitted curve at half-maximal effect; % is scaled to controls: 0 for no effect and ±100 for the full control effect; nearly all actives have a fitted effect of over 60% in size
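First, TGR (20 nM dispensed) and NADPH were mixed with compound. Second, a 15 min room-temperature incubation followed. Third, further NADPH and then DTNB were added to start the reaction. Finally, TNB absorbance was monitored kinetically.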
Numbers without * were called inactive; i = inactive; ? = inconclusive; / = not tested or not shown; ! = not active in a repeat; [ ] = dose if it differs, or a comment. Unless noted, calls follow the shape of the dose curve; as a rule, active = well fitted curve in the direction sought with a large enough effect; inconclusive = small, poorly fitted or top-dose-only effect, or another doubt; inactive = no such curve, though single readings can be large; an effect the other way counts as inactive or inconclusive.

SMILES	HCV inhibitor	Pf growth 48h	SARS PLP yeast	Pf growth 96h	HCMV antiviral	Sm TGR inh
Cc1nc2ccn(Cc3cccs3)c(=O)c2cc1C(=O)NCc1ccc(Br)cc1	/	/	/	/	-63*	0%
CCOc1ccc(NC(=O)CSc2ccc(-c3ccccn3)nn2)cc1	3%	?	7.9µM*	?	-27	-12%
CCOC(=O)COn1c(-n2nc(C)cc2C)nc2ccccc2c1=O	22%	3.7µM*	0%	1.5µM*	-27	13%
Cc1ccc(NC(=O)c2cnc(N3CCN(c4ccccn4)CC3)c3ccccc23)c(Br)c1	7.1µM*	?	-10%	?	-70*	10%
CSCCC(NC(=O)COc1ccccc1)C(=O)O (stereo not drawn)	1%	7%	0%	-6%	7	1%
CC1(C)Cc2c(c(-c3ccco3)nc3sc4c(NCCO)ncnc4c23)CO1	13µM*	?	-1%	?	-75*	14µM*
O=C(Nc1ccn(CCCNCc2ccc3c(c2)OCO3)c(=O)n1)OCc1ccccc1	10µM*	/	/	/	-4	/
CC1(C)Oc2c(ccc(O)c2CN2CCOCC2)C2=C1CCCC2	-15%	/	/	/	-11	/
COc1ccccc1/C=N/NC(=Nc1ccc(C)cc1)c1nc2ccccc2s1	/	100%	1%	285%	/	-17%
Cc1ccc(N=Nc2c(O)n(CN3CCOCC3)c3ccccc23)cc1	-12%	-1%	-6%	i	/	-29%
NS(=O)(=O)c1ccc(NC(=S)NNC(=O)CCC(=O)Nc2ccccc2Cl)cc1	16%	11%	-4%	18%	/	2%
O=C(OCC(=O)N1CCCc2ccccc21)c1cccc(S(=O)(=O)N2CCc3ccccc32)c1	12%	14%	20%	34%	7	0%
CCOn1c(-n2nc(C)cc2C)nc2ccccc2c1=O	23%	-6%	-2%	/	-26	-7%
CCC(C(=O)NCCCN(CC)Cc1ccccc1)n1nc(C)c2sc3ccccc3c2c1=O (stereo not drawn)	?	10µM*	3%	41%	?	-20%
COc1ccc(O)c(C(=O)c2cc(C#N)c(=O)n(-c3c(C)n(C)n(-c4ccccc4)c3=O)c2)c1	16%	?	1%	9.3µM*	-9	-24%
COc1ccc(C(C)=O)cc1CC(=O)NC1CCCCCC1	?	-18%	5%	?	-15	-1%
CC(C)NC(=O)N(C)C[C@H]1Oc2cc(C#Cc3ccc(F)cc3)ccc2S(=O)(=O)N([C@H](C)CO)C[C@H]1C	/	/	/	/	-4	/
O=S(=O)(Nc1ncccn1)c1ccc(NC(=S)NCc2cccnc2)cc1	9%	32%	-1%	-10%	-32	/
COc1ccc(NS(=O)(=O)c2cc(N)ccc2N2CCCCC2)cc1	-1%	?	5%	?	-34	-12%
CNC(=O)C1CCC(Cn2c(=O)c3sccc3n(CC(=O)NCc3cccc(OC)c3)c2=O)CC1 (stereo not drawn)	/	/	/	/	32	0%
COc1ccccc1NC(=S)N(Cc1cccnc1)Cc1ccco1	7%	12µM*	0%	-1%	1	-23%
COc1ccc(OC)c(CCNC(=O)CN2C(=O)COc3ccc(S(=O)(=O)N4CCOCC4)cc32)c1	-5%	14%	-1%	-19%	-72*	-16%
Cc1ccccc1N=C1c2ccccc2C(=O)C1[N+](=O)[O-] (stereo not drawn)	13%	5%	-1%	25%	68	0%
Cc1ccc(-c2c(C(=O)N(C)Cc3ccccc3)oc(=O)c3ccccc23)cc1	0%	?	-47%	4.7µM*	-65*!	-2%
CCCCCCN(C(=O)CCCCCN1C(=O)NC(c2ccccc2)C(C(=O)OCc2ccccc2)=C1C)C(C(=O)NCCCC)c1ccc(OCC(=O)OC)c(C(=O)OC)c1 (stereo not drawn)	/	2.1µM*	1%	3.3µM*	-98*	0%
SMILES	HCV inhibitor	Pf growth 48h	SARS PLP yeast	Pf growth 96h	HCMV antiviral	Sm TGR inh
Cc1ccccc1-c1cc(C(=O)Nc2nc3c(s2)CCCC3)c2ccccc2n1	?	?	-11%	?	-40	-18%
COC(=O)CC1=C(c2ccc([N+](=O)[O-])cc2)CCC1=O	-5%	/	/	/	-38	/
CCCCCCSc1cccc(-c2nc3ccc(Cl)cn3c2NCc2ccccc2)c1	?	7.4µM*	0%	?	-17	-2%
Cc1ccc2nc(NC(=O)C3CCN(S(=O)(=O)c4cccs4)CC3)sc2c1	13µM*	?	-19%	0%	-94*	1%
Cc1cc(=O)[nH]c(-n2[nH]c3c(c2=O)CCCC3)n1	7%	4.1µM*	-7%	?	5	1%
Cc1ccc(S(=O)(=O)NC(CC(C)C)C(=O)N2CCN(C/C=C/c3ccccc3)CC2)cc1 (stereo not drawn)	11µM*	8.3µM*	15%	?	?	-4%
O=S(=O)(CS(=O)(=O)c1ccccc1)c1ccccc1	10%	/	/	/	-29	/
CCCNCc1cc(Br)ccc1OCC(=O)NCCc1ccccc1	?	13µM*	?	12µM*	-15	-4%
Cc1ccc(NCc2nnc(SCC(N)=O)n2CC2CCCO2)c(C)c1 (stereo not drawn)	2%	-9%	18%	13µM*	25	1%
CCc1ccccc1NC(=O)CN(Cc1ccccc1)S(=O)(=O)c1ccc(Br)cc1	/	/	/	/	1	0%
CCCSc1nc2sc3c(c2c(=O)n1-c1ccc(C)cc1)CCCC3	/	/	/	/	6	2%
C=CCN(CC=C)Cc1nc(N)nc(Nc2ccccc2C)n1	-5%	?	1%	9.3µM*	-2	-3%
O=C(O)CC1c2ccccc2CCN1C(=O)Nc1cc(Cl)ccc1Cl (stereo not drawn)	/	/	/	/	12	1%
Cc1ccc(NC(=O)CSc2nc(=O)n(CCN(C)C)c3c2CCCC3)cc1Cl	?	?	-4%	?	-8	-9%
Cc1ccc(C)c(C(=O)CN2C(=O)c3ccccc3C2=O)c1	11%	19%	0%	25%	-14	5%
COc1cccc(-c2oc3ccc(C)cc3c(=O)c2O)c1	/	/	/	/	27	-12%
Cc1cc(C)cc(N(CCC(=O)Nc2nnc(C)s2)S(=O)(=O)c2ccc(Cl)cc2)c1	6%	?	-6%	?	-31	-13%
COC(=O)[C@]12CCCCC=C1N(Cc1ccc3c(c1)OCO3)C(=O)[C@H](CC(=O)NCc1cccc3ccccc13)C2	/	/	/	/	-61*	/
CCN1Cc2c(/C=C/c3ccccc3)nc3ccc(OC)cc3c2N(c2cccc(Cl)c2)C1	18µM*	2.1µM*	-3%	3.3µM*	-102*	40µM*
S=C(NN=C1C2CC3CC(C2)CC1C3)Nc1ccccc1	13%	/	13%	10µM*	-25	-8%
